In all, about 4,100 compounds went through this assay and about 1,600 (39%) were called active. Inconclusive results (about 25%) are left out. The call rests on the fitted dose curve; in most records, active means well fitted inhibition curve with a large enough effect; inconclusive means small, poorly fitted or top-dose-only effect; inactive means no such curve, though single readings can be large or run the other way. This is one part of the list.
Potency means the concentration at half of the fitted maximal effect.

This assay in a line: qHTS Validation assay for Inhibitors of Plasmodium falciparum Dd2 growth in vitro. Further: nearly all actives have a fitted effect of over 70% in size. The note with it: P. falciparum Dd2 in RBCs, SYBR Green growth, 72 h; series mostly up to 28.7 µM. In a few lines:
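P. falciparum Dd2-infected red blood cells (2.5% hematocrit, 0.3% parasitemia) grown 72 h at 37 °C under 5% O2 with compounds in a titration, 29 uM to 0.5 nM final. Growth read as SYBR Green-1 fluorescence after ~16 h lysis; artesunate 300 nM as positive control.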
(In general: qHTS replaces the single test concentration by a dilution series.)
`CC(C)OC(=O)c1cccc(NC(=O)Cn2nnc3sc4c(c3c2=O)CCCC4)c1`: the Potency result is “inactive”. For `CC1(CNc2ccccc2)COc2ccc(C(=O)NCc3ccc(F)cc3)cc2N1` (centres undefined), the Potency result is “inactive”. In the case of `Cc1noc(C)c1S(=O)(=O)NCC(=O)N1CCCCCCNC(=O)CC1c1ccccc1` (centres undefined) it was “inactive”; in that of `Cc1ccc(C(=O)Nc2cccc(NC(=O)c3ccc(C)c([N+](=O)[O-])c3)n2)cc1[N+](=O)[O-]`, 15 µM (active). Then `CCOc1ccc(C(=O)Nc2cccc(NC(=O)c3ccc(C(C)(C)C)cc3)c2)cc1Br`, with “inactive”; and `CCCCOCc1cc(CN2CCN(c3cccc(Cl)c3)CC2)c(O)c2ncccc12`, with 6.68 µM (active); and `O=C(CCc1ccccc1)N1CCc2c(nc(-c3ccc(F)cc3)[nH]c2=O)C1`, with “inactive”. As to `O=C(CC1CCCN(c2cnn(CC3CC3)c(=O)c2)C1)N1CCN(c2ccccn2)CC1` (centres undefined), the Potency result was “inactive”. In the case of `CCC(C)c1ccc(N(C(=O)c2ccco2)C(C(=O)NC2CCCC2)c2cccnc2)cc1` (centres undefined), the Potency was 6.68 µM (active). In the case of `Cc1ccc(-n2c(C)cc(C(=O)OCC(=O)N(C)C3CCS(=O)(=O)C3)c2C)cc1` (centres undefined) it was 4.73 µM (active); in that of `O=C(NC1CCCN(c2cc(-c3ccccc3)[nH]n2)C1)c1cc(F)ccc1F` (centres undefined), “inactive”; in that of `CCCCN(C(=O)c1ccco1)c1nnc(-c2cc(OC)c(OC)c(OC)c2)s1`, 2.99 µM (active). In the case of `Cc1ccc(Cl)cc1NC(=O)c1nnn(Cc2ccccc2)c1N` it was “inactive”; in that of `CCc1ccccc1NC(=O)c1cn(C)c(=O)c2ccccc12`, “inactive”; in that of `O=C(Nc1cccc(Oc2ccc(C(=O)O)c(C(=O)O)c2)c1)c1ccc(-c2ccccc2)cc1`, “inactive”. `O=C(/C(=C/c1ccc(Cl)cc1)c1nc2ccccc2[nH]1)c1cccs1`: the Potency was 2.11 µM (active). In the case of `COc1ccccc1NC(=O)Cn1c(=O)n(CCC(=O)NCC2CCCO2)c(=O)c2cc(OC)c(OC)cc21` (centres undefined) it was “inactive”. Then `COc1ccccc1-c1nnc2n1C(C(=O)NCCc1ccc(Cl)cc1)CC2` (centres undefined), with 3.35 µM (active). Then `Fc1ccc(N2CCCN(CC3[C@H]4CNC[C@@H]34)CC2)cc1` (some centres undefined), with 8.41 µM (active); and `CCN1CCN(Cc2ccc(NC(=O)c3cc(NC(=O)c4cnn(-c5ccccc5)c4N)cc(OC)c3)cc2C(F)(F)F)CC1`, with 2.11 µM (active); and `NC1CC(c2cc(N3CCCN(C(=O)c4ccoc4)CC3)ncn2)C1` (centres undefined), with “inactive”. Regarding `CCc1cccc(NC(=O)N2CCc3nc4cc(-c5ccc(OC)cc5)[nH]n4c(=O)c3C2)c1`, the Potency entry was “inactive”. Then `Cc1nn(C)c2nc(-c3ccccn3)nc(N3CCC4(CC3)COC(=O)O4)c12`, with “inactive”; and `CN1c2cc(C(=O)NCc3ccc(F)cc3)ccc2C(=O)N2CCCCCC21` (centres undefined), with “inactive”; and `O=C(Nc1ccc(C(=O)OC[C@@H]2CCCN3CCCC[C@H]23)cc1)c1cccc(Br)c1`, with 6.68 µM (active).

For `COc1cc2c3nnc(-c4ccc(F)cc4)c-3cn(Cc3ccccc3F)c2cc1OC`, the Potency is 3.76 µM (active). In the case of `Cc1nc(C)c(C(=O)NCC2CCCCC(=O)N2)s1` (centres undefined) it was “inactive”; in that of `Cc1nnc2c(N3CCN(c4ccccc4)CC3)nc3ccc(C(=O)c4ccccc4)cc3n12`, 0.842 µM (active); in that of `CN(C)c1ccnc(Nc2ccc(O)cc2)c1C#N`, “inactive”. Then `COc1ccc2nc(N3CCN(C(=O)c4ccc([N+](=O)[O-])o4)CC3)sc2c1`, with 4.73 µM (active). In the case of `COc1cccc(/C(C#N)=C/c2c(-c3ccc(Cl)cc3)nc3c(C)cccn23)c1` it was 5.96 µM (active); in that of `CNC(=O)c1cc(-c2ccncc2)cc2c1OCCN2Cc1cccnc1`, “inactive”; in that of `COc1cccc(CN(C)C(=O)CCc2nnc(-c3ccsc3)o2)c1`, “inactive”. Turning to `Cc1ccc2oc(=O)n(CCOc3ccccc3C)c2c1`, the Potency is 4.73 µM (active).

For the compound `CCc1c(C)c(C#N)c2nc3ccccc3n2c1NCC1CCCO1` (centres undefined), the Potency was 2.99 µM (active). Then `O=C(Nc1cccc(-c2nc3ccccc3[nH]2)c1)c1ccc(C(=O)Nc2cccc(-c3nc4ccccc4[nH]3)c2)cc1`, with 2.66 µM (active); and `CC(C(=O)NC1CCCC1)N1CCN(S(=O)(=O)c2ccc(C(C)(C)C)cc2)CC1` (centres undefined), with 8.41 µM (active); and `Cc1nc(NCc2ccccc2)[nH]c(=O)c1CCC(C)C`, with “inactive”. Then `O=C(Cn1c(-c2ccccc2)noc1=O)NCc1ccccc1`, with “inactive”. Then `Cc1cc(C)c(S(=O)(=O)Nc2cc(-c3cn4ccccc4n3)ccc2C)cc1C`, with “inactive”; and `CC(=O)Nc1ccc(Nc2cc(C)nc(Nc3ccc(NC(C)=O)cc3)n2)cc1`, with 3.35 µM (active); and `Cc1ccc(C)c(-c2cc3c(=O)n(CCNC(=O)c4cccc(F)c4)ccn3n2)c1`, with “inactive”. For `CC(=O)c1c(C)[nH]c(C(=O)COc2ccc3ccc(=O)oc3c2)c1C`, the Potency entry was “inactive”.

For `COc1cccc(CN2CCC3(CC2)Cc2ccccc2NC3=O)c1`, the Potency result was “inactive”. Then `Nc1nc2[nH]cc(CCc3ccc(C(=O)N[C@@H](CCC(=O)O)C(=O)O)cc3)c2c(=O)[nH]1`, with 7.5 µM (active); and `Cc1noc(C)c1-c1cc2c(cc(-c3ccccc3)n2C)c(-c2cccnc2)n1`, with 10.9 µM (active). In the case of `Oc1[nH]c2ccccc2c1N=NC(=S)N1CCOCC1` it was 2.11 µM (active); in that of `COc1ccc(Cn2c(C3CCN(C(=O)Cc4ccc(F)cc4)CC3)n[nH]c2=O)cc1`, “inactive”.

As for `CCCn1c2c(c(=N)c3c1CCC3)CCC2`, the Potency is 13.3 µM (active). For the compound `O=C1CC(c2ccccc2)N(Cc2ccncc2)CCCN(S(=O)(=O)c2cccc(F)c2)CCN1` (centres undefined), the Potency is 4.73 µM (active). Then `O=C(Nc1ccc(-c2nnc3n2CCCC3)cc1)c1ccccc1F`, with “inactive”; and `COc1cc(NC2CCCCC2O)c2nc(-c3ccc(Cl)cc3)ccc2c1` (centres undefined), with 5.31 µM (active).

As for `O=c1[nH]c(N2CCOCC2)nc2c1CCN(Cc1cc(Cl)ccc1F)CC2`, the Potency was 2.37 µM (active). Then `COc1cccc(NC(=O)c2ccc(-c3nnc4ccc(NC(=O)C5CCC5)cn34)cc2)c1`, with 3.76 µM (active); and `COc1ccc(C2=C(Nc3ccc(C)cc3)c3ccccc3C2=O)cc1`, with 4.73 µM (active); and `Clc1ccc2c(NCc3ccccn3)ccnc2c1`, with 2.11 µM (active). For `COCCN1C(=O)CC[C@]2(C(=O)NCc3ccccc3Cl)CCCC[C@@H]12`, the Potency result is “inactive”. In the case of `Oc1c(CN2CCCC2)cc(COCc2ccccc2)c2cccnc12` it was 6.68 µM (active); in that of `CC(=O)c1ccc(NC(=O)c2noc3c2CCC3)cc1`, “inactive”; in that of `Nc1nonc1-n1nnc(C(=O)N/N=C/c2ccc(F)cc2)c1-c1ccc2c(c1)OCO2`, 0.335 µM (active). In the case of `CCN(CC)CCNC(=O)c1ccc(NC(=O)c2cccc(S(=O)(=O)N3CCc4ccccc43)c2)cc1` it was 5.31 µM (active); in that of `CCOCCCn1c(SCC(=O)NCCCOC)nc2c(sc3ccccc32)c1=O`, “inactive”. Then `Brc1c(C[n+]2ccccc2)nc2ccccn12`, with “inactive”.

Consider `COc1ccc(CCn2c(=N)c(C(=O)NCc3ccco3)cc3c(=O)n4cccc(C)c4nc32)cc1`, for which the Potency was 1.68 µM (active). `O=C(C1CCCCC1)N1CCN(C2CCN(Cc3cccnc3)C2=O)CC1` (centres undefined): the Potency entry was “inactive”. Then `Cc1cn2nc(-c3nc(C4CCCN(C(=O)c5ccc(C)c(F)c5)C4)no3)cc2c(=O)[nH]1` (centres undefined), with “inactive”; and `COc1ccc(C(=O)N[C@@H]2CN(Cc3cccc(OC)c3)CCC[C@H]2O)cc1`, with 10.9 µM (active); and `CC(C)C(=O)NCC1CN(Cc2ccccc2)C(=O)c2c(ccnc2-c2ccc(OCC(=O)O)cc2)O1` (centres undefined), with 2.11 µM (active).

On to `O=C(Nc1ccncc1)C1c2ccccc2Oc2ccccc21`, for which the Potency entry is “inactive”. In the case of `CCCCn1c(=N)c(C(=O)NC2CCCCC2)cc2c(=O)n3cccc(C)c3nc21` it was 1.5 µM (active); in that of `Cc1cc(CN2CCC(CO)(Cc3ccccc3Cl)CC2)cc(C)c1O`, 16.8 µM (active); in that of `Cc1cccc(-c2cc3nc(C)c(C)c(NCCCn4ccnc4)n3n2)c1`, 5.31 µM (active). In the case of `CC1CCc2cc(F)ccc2N1C(=O)CSc1nnc2c(n1)[nH]c1ccccc12` (centres undefined) it was 7.5 µM (active). In the case of `CC1CCN(c2nc3ccc(C(=O)O)cc3s2)CC1` it was “inactive”.

Consider `CCN(CC)S(=O)(=O)c1ccc(N2CCCCC2)c(NC(=O)C2=COCCO2)c1`, for which the Potency is 6.68 µM (active). `COc1nc(N=C(N)N)nc2c(C)cccc12`: the Potency entry is “inactive”. Take `COc1ccc(NC(=O)c2nnn(Cc3ccccc3C)c2N)c(OC)c1`: the Potency result was “inactive”. In the case of `CC(=O)N(C)C1=C(N2CCOCC2)C(=O)c2ccccc2C1=O` it was 0.842 µM (active); in that of `CCOC(=O)c1cccc(NC(=O)N2CC[C@@H](CC(=O)N[C@@H](CO)CC(C)C)[C@@H](CC)C2)c1`, “inactive”. Then `O=C(Nc1ccc(CN2CCOCC2)cc1)c1ccc(-c2ccc(Br)cc2)o1`, with “inactive”. In the case of `O=C1C2=C(Nc3ccccc3SC2c2c(F)cccc2Cl)c2ccccc21` (centres undefined) it was 9.44 µM (active); in that of `O=c1cc(-c2ccccc2)[nH]c2ccc(F)cc12`, 5.96 µM (active). For `O=C(Cc1c[nH]c2ccccc12)N1CCc2c(nc(-c3ccc(F)cc3)[nH]c2=O)C1`, the Potency entry is “inactive”. In the case of `CCCn1c(SCC(=O)Nc2cc(Cl)ccc2Cl)n[nH]c1=O` it was 5.31 µM (active); in that of `Cc1ccc(-c2onc3ccc(C(=O)O)cc23)cc1`, “inactive”. As to `Oc1ccccc1Nc1nc(NCc2ccco2)c2ccccc2n1`, the Potency is 2.99 µM (active). In the case of `Cc1cccc(CN2CCCC(O)(CNCc3ncccc3C)C2=O)c1` (centres undefined) it was 16.8 µM (active); in that of `CCOC(=O)c1cnc(-n2nc(C)cc2C)nc1NC1CCCC1`, 8.41 µM (active). Regarding `CCn1c(CO)nnc1C1CC(NC(=O)c2cnc3sccn3c2=O)C1` (centres undefined), the Potency result is “inactive”. Then `CCN1CCN(C(=O)c2ccc3c(c2)N(Cc2c(F)cccc2Cl)C(=O)c2ccccc2S3)CC1`, with 0.0084 µM (active); and `COc1cccc(NC(=O)CN(C)C(=O)c2ccc(-c3ccc(Cl)cc3)o2)c1`, with 4.22 µM (active); and `CCOc1cccc(/C=N/Nc2nc(N3CCCC3)nc(N3CCCC3)n2)c1O`, with “inactive”.

Turning to `CN(C)Cc1cc(CC2(NCc3ccc(C#N)cc3)COC2)no1`, the Potency result is “inactive”. Then `COc1ccc(NC(=O)c2ccc3c(c2)NC(C)(COCC2CC2)CO3)cn1` (centres undefined), with “inactive”.

These data come from PubChem BioAssay AID1347416 (National Center for Advancing Translational Sciences (NCATS), 2020).
